Laboratory results from PubChem BioAssay (NCI).
Values joined by “and” are separate entries in the source; they are usually repeats but may differ in a detail not shown here. Equal entries are not always repeated. Compounds without any hit were thinned out: in the full panel of roughly 79,000, 15% have a hit. Active and inactive are the calls of the source. Rule as the data show it: active = growth inhibition above about 70%; inactive = the rest.

Tests used:
[1] = NCI Yeast Anticancer Drug Screen. Data for the rad50 strain (AID 155);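 also: 0% = growth of vehicle-only cultures of the same strain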; conditions: S. cerevisiae rad50 strain growth inhibition, hits give high values
How it was run: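 Vehicle-treated cultures provide the reference for the growth inhibition reported for compound-exposed, repair-deficient yeast.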

[2] = NCI Yeast Anticancer Drug Screen. Data for the mec2-1 strain (AID 157); conditions: S. cerevisiae mec2-1 strain, hits give high values
How it was run: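 Using mec2-1 yeast: add compound, measure growth, express inhibition versus vehicle-treated cultures.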

[3] = NCI Yeast Anticancer Drug Screen. Data for the sgs1 mgt1 strain (AID 161);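 also: 0% = growth of cultures given vehicle only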; conditions: S. cerevisiae sgs1 mgt1 strain, hits give high values
How it was run: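 This yeast growth screen uses a strain with defined DNA-repair lesions; compound-treated growth is compared with vehicle-treated growth.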

[4] = NCI Yeast Anticancer Drug Screen. Data for the cln2 rad14 strain (AID 165);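 also: 0% = growth equal to vehicle treated cultures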; conditions: S. cerevisiae cln2 rad14 strain, hits give high values
How it was run: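 Yeast strain cln2 rad14, bearing defects in cell cycle control and DNA repair, serves as the test system; values reflect growth inhibition compared with vehicle.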

[5] = NCI Yeast Anticancer Drug Screen. Data for the bub3 strain (AID 167); conditions: S. cerevisiae bub3 mutant strain, hits give high values
How it was run: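 Mutant yeast screening strain plus compound; vehicle-treated cultures serve as the 0% inhibition reference.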

[6] = NCI Yeast Anticancer Drug Screen. Data for the mlh1 rad18 strain (AID 175); conditions: S. cerevisiae mlh1 rad18 strain growth inhibition, hits give high values
How it was run: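 Steps: expose repair-defective yeast to compound; measure growth; express inhibition against vehicle-treated controls.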

[7] = at 5.0 µM (retest, dose inferred, filed as 0.5)
[8] = at 50.0 µM (retest, dose inferred, filed as 5.0)

Measured: growth inhibition

CCCCC(CC)CNC(=O)/C=C\C(=O)O (stereo not given)
active: [1]; [8] 85% | [3]; [8] 96% | [5]; [8] 83% | [6]; [8] 91%
inactive: [1]; [7] 15% | [2]; [7] 11% | [2]; [8] 67% | [3]; [7] 10% | [4]; [7] -3% | [4]; [8] 60% | [5]; [7] 6% | [6]; [7] 15%

O=C(CO)NCCO
inactive: [1]; [7] 1% | [1]; [8] 0% | [2]; [7] 3% | [2]; [8] 5% | [3]; [7] -2% | [3]; [8] 2% | [4]; [7] 5% | [4]; [8] -2% | [5]; [7] 5% | [5]; [8] -5% | [6]; [7] 0% | [6]; [8] 2%

CCOC(=O)C(NC(C)=O)C(=O)c1ccccc1 (stereo not given)
inactive: [1]; [7] -3% | [1]; [8] 6% | [2]; [7] -3% | [2]; [8] -4% | [3]; [7] 0% | [3]; [8] -1% | [4]; [7] 11% | [4]; [8] -4% | [5]; [7] 2% | [5]; [8] -1% | [6]; [7] -35% | [6]; [8] -6%

C/C(=N\Nc1ccc(Cl)cc1)C(=O)O
active: [1]; [8] 97% | [2]; [8] 98% | [3]; [8] 99% | [4]; [8] 98% | [5]; [8] 99% | [6]; [8] 96%
inactive: [1]; [7] 17% | [2]; [7] -2% | [3]; [7] 14% | [4]; [7] 8% | [5]; [7] 29% | [6]; [7] -29%

O=c1[nH]c(=O)n(C2OC(CO)C(O)C2O)c2nccnc12 (stereo not given)
inactive: [1]; at 50.0 µM 10.5% and 5.1% | [2]; at 50.0 µM 8.9% and 4.95% | [3]; at 50.0 µM 0.55% and -5.75% | [4]; at 50.0 µM 26.8% and 2.95% | [5]; at 50.0 µM -13.2% and -20.9% | [6]; at 50.0 µM 4.55% and -11.4%

Cc1ccccc1OCc1cccc(Cl)c1
inactive: [1]; [7] 8% | [1]; [8] 23% | [2]; [7] -1% | [2]; [8] 4% | [3]; [7] 4% | [3]; [8] 43% | [4]; [7] 9% | [4]; [8] -10% | [5]; [7] 4% | [5]; [8] 17% | [6]; [7] -5% | [6]; [8] 6%

Cc1ccc(-c2c(C#N)c(-c3ccc(C)cc3)n(NS(=O)(=O)c3ccccc3)c(=O)c2C#N)cc1
inactive: [1]; [7] 30% | [2]; [7] 38% | [3]; [7] 29% | [4]; [7] 53% | [5]; [7] 52% | [6]; [7] 33%
active: [1]; [8] 84% | [2]; [8] 94% | [3]; [8] 94% | [4]; [8] 93% | [5]; [8] 95% | [6]; [8] 85%

C=COC(=O)c1ccccc1C(=O)OCCCC
inactive: [1]; [7] 8% | [1]; [8] 22% | [2]; [7] -2% | [2]; [8] 3% | [3]; [7] 5% | [3]; [8] 37% | [4]; [7] 7% | [4]; [8] -6% | [5]; [7] 4% | [5]; [8] 27% | [6]; [7] 18% | [6]; [8] 6%

O=C(O)C(Cc1ccc(O)cc1)NS(=O)(=O)Cc1ccccc1 (stereo not given)
inactive: [1]; at 50.0 µM -12.8% and 7.15% | [2]; at 50.0 µM -5.85% and 17.5% | [3]; at 50.0 µM -3.1% and 14.7% | [4]; at 50.0 µM 0.4% and -22.2% | [5]; at 50.0 µM -55.3% and 19.9% | [6]; at 50.0 µM -19.1% and 3.8%

O=C(O)/C=C/c1c2ccc(=O)cc-2oc2cc(O)ccc12
inactive: [1]; at 50.0 µM -9.9% and 0.5% | [2]; at 50.0 µM -21.8% and 29.6% | [3]; at 50.0 µM 15.1% and 17.6% | [4]; at 50.0 µM 21.2% and 7.05% | [5]; at 50.0 µM -8.15% and 17.1% | [6]; at 50.0 µM 4.65% and -5.95%

NC(=S)N/N=C/c1ccc([N+](=O)[O-])cc1
inactive: [1]; at 50.0 µM 40.4% and 11.5% | [2]; at 50.0 µM 29.7% and 13.2% | [3]; at 50.0 µM 29.2% and 4.5% | [4]; at 50.0 µM 24.1% and 20.6% | [5]; at 50.0 µM 5.7% and 3.7% | [6]; at 50.0 µM 30.9% and 5.95%

CC(C)=CCCC(C)C1CCC2(C)C3=C(CCC12C)C1(C)CCC(O)C(C)(C)C1CC3 (stereo not given)
inactive: [1]; at 50.0 µM 32.6% and 9.75% | [2]; at 50.0 µM 16.4% and 2.65% | [3]; at 50.0 µM 27.6% and 20.9% | [4]; at 50.0 µM 25.9% and -0.25% | [5]; at 50.0 µM 7.8% and 15.2% | [6]; at 50.0 µM 23.9% and 29.6%

O=C(O)CC(NC(=O)OCc1ccccc1)C(=O)O (stereo not given)
inactive: [1]; at 50.0 µM -30.5% and -21.3% | [2]; at 50.0 µM -16.4% and 9.65% | [3]; at 50.0 µM -6.2% and 0.8% | [4]; at 50.0 µM 16.5% and -33.6% | [5]; at 50.0 µM 1.55% and 4.65% | [6]; at 50.0 µM -8.75% and -16.1%

CC(=O)OCC1OC(CCC#N)C(OC(C)=O)C(OC(C)=O)C1OC(C)=O (stereo not given)
inactive: [1]; at 50.0 µM 10.7% and 1.7% | [2]; at 50.0 µM 15.5% and 14.2% | [3]; at 50.0 µM 17.4% and 2.35% | [4]; at 50.0 µM -12% and -1.35% | [5]; at 50.0 µM 9.3% and -4.05% | [6]; at 50.0 µM 13.6% and 11.3%

O=C(O)/C=C/C(=O)Nc1ccccc1
inactive: [1]; at 50.0 µM -4.8% and -26.8% | [2]; at 50.0 µM -18.7% and -22% | [3]; at 50.0 µM -11.8% and -14.3% | [4]; at 50.0 µM 0.25% and -30.4% | [5]; at 50.0 µM -2.8% and -10.2% | [6]; at 50.0 µM 4.15% and -1.65%

CC1(C)OCC(C2OC(C)(C)OC2C2OC(O)C=CC2=O)O1 (stereo not given)
inactive: [1]; at 50.0 µM 19.8% and 18.5% | [2]; at 50.0 µM 18.9% and 2.1% | [3]; at 50.0 µM 24.6% and 6.5% | [4]; at 50.0 µM 9.05% and -4.9% | [5]; at 50.0 µM 24.9% and 10.9% | [6]; at 50.0 µM 20.3% and 10.6%

CC(O)C(O)C(O)C(O)CO (stereo not given)
inactive: [1]; at 50.0 µM 17.1% and -19.8% | [2]; at 50.0 µM -8.65% and -14.4% | [3]; at 50.0 µM -15.2% and -4.65% | [4]; at 50.0 µM 14.2% and -28.2% | [5]; at 50.0 µM -18.9% and -5.9% | [6]; at 50.0 µM 0.15% and -4.05%

OC(CBr)C(O)C(O)C(O)CBr (stereo not given)
inactive: [1]; at 50.0 µM 13.9% and 16.8% | [2]; at 50.0 µM 7.6% and -4.25% | [3]; at 50.0 µM 4.15% and -11.3% | [4]; at 50.0 µM 8.75% and -9.4% | [5]; at 50.0 µM -10.8% and 0.2% | [6]; at 50.0 µM -13% and -11.9%
